Screens: PubChem BioAssay, several laboratories
An excerpt weighted towards active compounds, which were near 4.2% of everything screened.
esBAF inh – SWI/SNF esBAF complex inhibition; mouse ES cells, Bmi1-luciferase knock-in reporter, 24 h; 100% = twice the neutral-well signal; reporter increase, % at 12.5 µM; actives 2% (n = 350,000); in the data active = activation above about 40%; inconclusive = no clear call, values can overlap the other calls;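 also: 0% = median of the plate's neutral control wells and 100% = double that signal; a rise in the Bmi1 reporter signal indicates esBAF inhibition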
hcDAF12 agonist – activates DAF-12 receptor from parasite H. contortus; HEK293 hcDAF-12 lit1-tk-luc reporter, luminescence; 0% DMSO, 100% Δ7-dafachronic acid; actives 1.4% (n = 370,000); AID 652067; activation, % at 6.8 µM;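 active = activation above the mean of all tested compounds plus 3 SD, cut at about 5.5% in these data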;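 also: 100% = response to 3 µM Δ7-dafachronic acid high control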
Wnt act – activators of Wnt/beta-catenin signaling | AID 743398 | Wnt/beta-catenin reporter cell assay, activator, plate reader | activation, % at 9.35 µM | actives 1.2% (n = 300,000); in the data active = activation above about 30%, passing the limit was not always enough; inconclusive = no clear call, values can overlap the other calls;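 also: 0% = neutral control wells and 100% = positive control wells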
hgDAF-12 ag – activates the H. glycines DAF-12 receptor ligand-binding domain; activation, % at 6.8 µM; actives 1.8% (n = 370,000); HEK293 GAL4-hgDAF12 UAS-luciferase reporter, agonist luminescence; normalized to butyrate control;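 active = activation above a cutoff set at the mean of all screened compounds plus 3 SD, cut at about 10% in these data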;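 also: 0% = DMSO wells and 100% = sodium butyrate wells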
ssDAF-12 act – activators of S. stercoralis DAF-12 nuclear receptor. HEK293 ssDAF-12/GRIP1 lit1-tk-luc reporter, luminescence; % of 3 µM dafachronic acid response. activation, % at 6.8 µM. actives 1% (n = 370,000);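 active = activation above the mean over all tested compounds plus 3 SD, cut at about 0.9% in these data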;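 also: 0% = DMSO-only wells and 100% = 3 µM delta7-dafachronic acid wells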
DAX1 inh – DAX1 (NR0B1) inhibition, primary screen | actives 1.1% (n = 370,000) | inhibition, % at 6.8 µM | AID 652010 | HEK293T StAR-luciferase reporter, SF-1/DAX-1 repression relief;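 active = inhibition above the mean over all tested compounds plus 3 SD, cut at about 3.6% in these data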;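 also: 0% = DAX-1 cells with DMSO and 100% = cells lacking DAX-1 with DMSO; higher inhibition means more luminescence from relief of DAX-1 repression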
The depositor's hits bear a star; ? = inconclusive; / = no result given.

SMILES | esBAF inh | hcDAF12 agonist | Wnt act | hgDAF-12 ag | ssDAF-12 act | DAX1 inh
CN1c2ccc(-c3cccc(F)c3)cc2[C@H]2[C@H](CCN2C(=O)c2ccncc2)[C@H]1CO | -11.0 | / | / | / | / | /
COCC(=O)Nc1ccc2c(c1)[C@@H]1C[C@H](CC(=O)NCc3ccc(Cl)cc3)O[C@@H](CO)[C@@H]1O2 | 2.6 | / | / | / | / | /
CCCCCNC(=O)C(c1cc2ccccc2o1)n1c(=O)c(-c2cc3ccccc3[nH]2)nc2ccccc21 (stereo unspecified) | / | 5.6* | -2.7 | 4.9 | -0.2 | 0.4
O=C(Nc1ccc2nn(-c3ccccc3)nc2c1)c1ccc(Br)o1 | 34.0 | -1.6 | 4.9 | 0.8 | -1.5 | -0.6
COc1ccncc1-c1ccc(C2=CC(=O)CC(C)(C)C2=O)cc1 | 65.2* | 0.9 | 1.0 | 7.6 | -0.4 | 2.0
CC(=O)N(C)C[C@H]1Oc2cc(-c3ccc(C#N)cc3)ccc2S(=O)(=O)N([C@H](C)CO)C[C@@H]1C | -0.9 | / | / | / | / | /
CC(C)(C)c1ccc(OCCCC(=O)N2CCOCC2)cc1 | 66.4* | -1.2 | 14.4 | -1.5 | -0.8 | -0.1
CC(=O)c1sc(Nc2nc3ccc(F)cc3s2)nc1C | / | 0.7 | 67.0* | 6.6 | 0.1 | 0.5
O=C1NC(c2ccccn2)Nc2sc3c(c21)CCC3 (stereo unspecified) | 66.1* | 1.8 | / | 7.8 | 0.1 | 1.8
Cc1c(C(=O)NCc2ccco2)sc2nc(-c3ccccc3)cn12 | 48.3* | 2.1 | 18.5 | 8.6 | -1.3 | 2.1
O=C(C[C@@H]1C=C[C@H](NC(=O)c2cccnc2)[C@H](CO)O1)NCCN1CCCCC1 | -7.4 | / | / | / | / | /
COc1cc(C)ccc1OCc1cc(C(=O)N2C[C@H]3CC[C@H]2C3)no1 | 13.1 | -1.1 | 10.0 | 0.9 | -1.2 | -0.1
C[C@@H]1CN([C@@H](C)CO)C(=O)c2cc(NC(=O)C3CCCCC3)ccc2O[C@@H]1CN(C)Cc1ccc2c(c1)OCO2 | 0.3 | / | / | / | / | /
Cc1ccc(-c2nc(N=Nc3ccc(O)cc3)n[nH]2)cc1 | / | 0.4 | / | 11.3* | -1.6 | 2.7
COc1cccc(/C(O)=C/c2nc3ccc(C(=O)NCCc4cccc(C)c4)cc3[nH]c2=O)c1 | / | 0.8 | 2.2 | 2.6 | 1.1* | 0.5
CCOC(=O)N1CCC(NC(=O)c2oc3c(F)cccc3c2C)CC1 | 50.2* | 1.9 | 12.6 | 1.5 | -0.6 | 3.4
C[C@H]1CN([C@@H](C)CO)S(=O)(=O)c2ccc(-c3ccccc3)cc2O[C@H]1CN(C)C(=O)C1CCCCC1 | 2.2 | / | / | / | / | /
COc1ccc(NC(=O)CSc2ccccc2)c([N+](=O)[O-])c1 | 57.4* | 0.8 | 3.6 | 5.1 | -0.3 | 1.4
CC(C)(C)NC(=O)Nc1ccc2nccnc2c1 | 51.6* | 1.6 | / | 3.9 | -1.2 | 0.7
CO[C@@H]1CN(C)C(=O)c2ccc(NC(=O)NC(C)C)cc2OC[C@H](C)N(CC2CC2)C[C@H]1C | -1.4 | / | / | / | / | /
CCN(CC)CC(=O)Nc1nc(-c2ccc(Cl)cc2)cs1 | 11.8 | -0.7 | / | -0.7 | -0.9 | -0.2
O=C(COC(=O)C1CCN(/C=C/C(=O)C(F)(F)F)CC1)Nc1cccc(F)c1 | / | 6.0* | -9.7 | 0.0 | -0.3 | 0.2
O=C(CN1CCOCC1)N[C@@H]1CC[C@H](CCn2cc(C3CCCCC3)nn2)O[C@H]1CO | 0.7 | / | / | / | / | /
CCn1cnc2cc(NCc3ccc(C)cc3)ccc21 | ? | 1.0 | / | 4.3 | -0.7 | 4.4*
COc1ccc(-c2cc(C(=O)N3CCN(c4ccccc4OC)CC3)no2)cc1 | 2.6 | -1.2 | -1.2 | 0.1 | -0.5 | 0.6
C[C@H](CO)N1C[C@H](C)[C@H](CN(C)Cc2ccncc2)Oc2cc(C3=CCCC3)ccc2S1(=O)=O | -0.7 | / | / | / | / | /
C[n+]1cn(/N=C/c2ccccc2)c2ccccc21 | -0.6 | 5.8* | / | -1.0 | -1.4 | 0.1
CC(=O)c1cc2ccc(O)cc2oc1=O | -7.3 | -0.8 | 2.6 | 0.4 | -1.7 | 0.1
O=C(Nc1ccccc1Cl)c1cccc(COc2cc(Cl)ccc2Cl)c1 | / | 2.3 | 37.8* | 9.4 | -0.7 | 1.4
Cc1cc(C)c(C#N)c(SCc2ccccc2[N+](=O)[O-])n1 | 1.3 | 1.4 | -2.5 | -0.1 | -0.9 | -0.9
